Assay results from PubChem BioAssay (NCATS).
Where “and” joins values, the source holds several entries; their conditions need not be identical. Equal values may be shown once. Inconclusive results are not listed. A number with no mark means an inactive call. Calls come from the whole dose curve; as a rule, active = well fitted activation curve with a large enough effect; inconclusive = small, poorly fitted or top-dose-only effect; inactive = no such curve, though single readings can be large or run the other way.

Molecular target: Cellular tumor antigen p53 (Homo sapiens) (UniProt P04637)
Test: Primary qHTS for small molecule compounds that upregulate eGFP-tagged delta133p53alpha (in N-terminal) cells. (AID 2060322);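 note: series mostly up to about 56 µM; 0% = DMSO vehicle and 100% = reference activator; nearly all actives have a fitted effect of over 75% in size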
Conditions: NCI-H358 eGFP-delta133p53alpha fluorescence, 24 h; activation: stronger effect = higher value
In short: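 NCI-H358 cells pre-induced 24 h with 10 ng/ml doxycycline to express N-terminal eGFP-delta133p53alpha, then dosed 24 h at 37C without doxycycline; fixed, Hoechst-stained, GFP intensity by laser scanning cytometry, normalized to DMSO (0%) and 57.5 uM 5-azacytidine (100%).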

Sequence of Cellular tumor antigen p53 (Homo sapiens) (P04637 whole entry, looked up): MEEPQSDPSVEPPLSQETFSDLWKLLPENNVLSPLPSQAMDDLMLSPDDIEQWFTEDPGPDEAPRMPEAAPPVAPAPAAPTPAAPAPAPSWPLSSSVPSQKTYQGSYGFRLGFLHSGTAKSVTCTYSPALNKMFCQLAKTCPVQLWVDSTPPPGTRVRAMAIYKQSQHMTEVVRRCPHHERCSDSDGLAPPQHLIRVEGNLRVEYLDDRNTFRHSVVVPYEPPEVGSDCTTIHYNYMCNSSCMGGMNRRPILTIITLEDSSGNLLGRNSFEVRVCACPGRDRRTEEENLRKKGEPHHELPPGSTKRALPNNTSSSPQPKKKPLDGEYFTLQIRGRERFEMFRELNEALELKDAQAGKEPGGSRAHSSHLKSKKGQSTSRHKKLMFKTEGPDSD

SMILES	activation
C(=C\c1ccccc1)/CN1CCN(C(c2ccccc2)c2ccccc2)CC1	-1.67% and -21%
CC(C)NNC(=O)c1ccncc1	1.67% and -19%
CN(C)CCC(c1ccc(Cl)cc1)c1ccccn1 (stereo not given)	-24.5%
NC(N)=NC(=O)c1nc(Cl)c(N2CCCCCC2)nc1N	-39.1%
CCCCCCCC/C=C\CCCCCCCC(=O)NCCO	-9.12%
C[C@]12C=CC(=O)C=C1CC[C@H]1[C@@H]3C[C@@H](O)[C@](O)(C(=O)CO)[C@@]3(C)C[C@H](O)[C@@]12F	10.9% and -4.1%
c1ccc2c(c1)CC(N1CCN(c3cccc4c3OCCO4)CC1)C2	1.22%
Cc1ccccc1C(OCCN(C)C)c1ccccc1 (stereo not given)	0.562% and -27.9%
CNC(=O)c1cc2c(cn1)[nH]c1ccccc12	11.5%
NCCCNCCSP(=O)(O)O	5.02% and 16.3%
CC(C)CC(NP(=O)(O)O[C@@H]1O[C@@H](C)[C@H](O)[C@@H](O)[C@H]1O)C(=O)NC(Cc1c[nH]c2ccccc12)C(=O)O (stereo not given in full)	-14.9%
O=C1C2C=CC=CC2=NC(=S)N1CCN1CCC(=C(c2ccc(F)cc2)c2ccc(F)cc2)CC1 (stereo not given)	-39.4%
CC1CNCCN1S(=O)(=O)c1cccc2cnccc12 (stereo not given)	-28.4%
C[N+](C)(C)CCCCCCCCCC[N+](C)(C)C	-20.9% and 13%
Cn1c(=O)c2[nH]c(C3CCCC3)nc2n(C)c1=O	3.95%
C[C@](N)(Cc1ccc(O)cc1)C(=O)O	-4.18% and 8.39%
CSC(=N)N	3.81%
NCCCS(=O)(=O)O	14.5%
NCCCC(=O)O	-3.84%
CCOC(=O)C1=C[C@]2(CC)CCCN3CCc4c(n1c1ccccc41)[C@@H]32	20.9% and -18.2%

SMILES	activation
c1ccc(C2CN3CCSC3=N2)cc1 (stereo not given)	27%
COCCOC(=O)C1=C(C)NC(C)=C(C(=O)OC/C=C/c2ccccc2)C1c1cccc([N+](=O)[O-])c1 (stereo not given)	8.47% and -12.4%
CCCCC[C@H](CC(=O)NO)C(=O)N[C@H](C(=O)N1CCC[C@H]1CO)C(C)C	-6.85%
O=C(O)CNC(=O)C(CS)Cc1ccccc1 (stereo not given)	-14.4%
Nc1ccc(CCNc2ncnc3c2ncn3C2OC(CO)C(O)C2O)cc1 (stereo not given)	-6.89%
Nc1ccc(-c2nc3ccc(-c4nc5ccc(N)cc5[nH]4)cc3[nH]2)cc1	-9.36%
NC(N)=N/N=C/c1c(Cl)cccc1Cl	35%
CC(C)NC[C@H](O)COc1cccc2[nH]ccc12	15.4%
CCc1cccc(N(C)C(N)=Nc2cccc3ccccc23)c1	19.2%
N[C@H](CCCP(=O)(O)O)C(=O)O	-16.6%
Fc1ccc(CN(C2=NCCN2)c2c(Cl)cccc2Cl)cc1	-28.1%
CCSC(=N)N	-32.7%
COc1cc(C(O)C(=O)O)ccc1O (stereo not given)	-11.9%
Cn1c(=O)c2[nH]c(-c3ccccc3)nc2n(C)c1=O	-37%
CC1(C)CCC=[N+]1[O-]	8.43%
C[N+]1(C)CCC(OC(=O)C(c2ccccc2)c2ccccc2)CC1	-16.4%
CNCCCC1c2ccccc2C=Cc2ccccc21	-1.67% and -3.36%
N[C@@H](Cc1ccc(F)cc1)C(=O)O	-38.4%
CC(=O)OC(C)C[N+](C)(C)C (stereo not given)	10.7% and 1.73%
O=C(Nc1ccncc1)c1cc([N+](=O)[O-])ccc1Cl	6.63%
